Source: PubChem (National Center for Advancing Translational Sciences (NCATS))
3T3 cytotox: kills NIH 3T3 cells | NIH 3T3 viability, CellTiter-Glo ATP luminescence, 48-72 h | Potency, µM (doses to about 96.7 µM), for inactives: at the top dose activity change, negative = cytotoxicity, usual class: inhibitors | 4.3% of 94,000 active | AID 1345082; note: nearly all actives have a fitted effect of over 55% in size
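Cytotoxicity is measured as loss of cellular ATP: NIH 3T3 cells (400/well) are exposed to compound for 48 or 72 hr at 37 °C, then CellTiter-Glo luminescence is imaged after 10 min at room temperature.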
HEK293 tox: HEK 293 cell cytotoxicity; HEK 293 viability, ATP luminescence (CellTiter-Glo), 48-72 h; Potency, µM (series often up to 115 µM), for inactives: at the highest dose activity change, negative = cytotoxicity, hits mostly inhibitors; 6.6% of 94,000 active; AID 1345083; note: nearly all actives have a fitted effect of over 60% in size
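HEK 293 seeded at 250 cells/well receive compound via pintool. After 48 or 72 hr at 37 degree Celsius, 5% CO2 and 95% humidity, CellTiter-Glo is dispensed and luminescence read following 10 min at room temperature.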
Luciferase inh: Photinus pyralis luciferase inhibition. AID 1347043. Potency, µM (top dose mostly 115 µM), actives largely listed as inhibitors. P08659. 2.5% of 76,000 active. purified P. pyralis luciferase, luminescence, biochemical; note: nearly all actives have a fitted effect of over 65% in size
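Biochemical qHTS: compound (6-point titration) added to 10uM D-luciferin plus 10uM ATP in Tris acetate pH 7.5 buffer with Mg, Tween-20 and BSA, then purified enzyme at 10nM; light output imaged.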
NPR1 antag: human Npr1 receptor antagonism. HEK293 hNpr1 GloSensor cGMP, ANP-stimulated luminescence. Potency, µM (series often up to 46.3 µM), without a hit: at the top dose activity change, negative = inhibition, most hits filed as inhibitors. 1.6% of 76,000 active. P16066; calls by dose curve; note: nearly all actives have a fitted effect of over 60% in size
Target sequence (P16066 whole entry, looked up): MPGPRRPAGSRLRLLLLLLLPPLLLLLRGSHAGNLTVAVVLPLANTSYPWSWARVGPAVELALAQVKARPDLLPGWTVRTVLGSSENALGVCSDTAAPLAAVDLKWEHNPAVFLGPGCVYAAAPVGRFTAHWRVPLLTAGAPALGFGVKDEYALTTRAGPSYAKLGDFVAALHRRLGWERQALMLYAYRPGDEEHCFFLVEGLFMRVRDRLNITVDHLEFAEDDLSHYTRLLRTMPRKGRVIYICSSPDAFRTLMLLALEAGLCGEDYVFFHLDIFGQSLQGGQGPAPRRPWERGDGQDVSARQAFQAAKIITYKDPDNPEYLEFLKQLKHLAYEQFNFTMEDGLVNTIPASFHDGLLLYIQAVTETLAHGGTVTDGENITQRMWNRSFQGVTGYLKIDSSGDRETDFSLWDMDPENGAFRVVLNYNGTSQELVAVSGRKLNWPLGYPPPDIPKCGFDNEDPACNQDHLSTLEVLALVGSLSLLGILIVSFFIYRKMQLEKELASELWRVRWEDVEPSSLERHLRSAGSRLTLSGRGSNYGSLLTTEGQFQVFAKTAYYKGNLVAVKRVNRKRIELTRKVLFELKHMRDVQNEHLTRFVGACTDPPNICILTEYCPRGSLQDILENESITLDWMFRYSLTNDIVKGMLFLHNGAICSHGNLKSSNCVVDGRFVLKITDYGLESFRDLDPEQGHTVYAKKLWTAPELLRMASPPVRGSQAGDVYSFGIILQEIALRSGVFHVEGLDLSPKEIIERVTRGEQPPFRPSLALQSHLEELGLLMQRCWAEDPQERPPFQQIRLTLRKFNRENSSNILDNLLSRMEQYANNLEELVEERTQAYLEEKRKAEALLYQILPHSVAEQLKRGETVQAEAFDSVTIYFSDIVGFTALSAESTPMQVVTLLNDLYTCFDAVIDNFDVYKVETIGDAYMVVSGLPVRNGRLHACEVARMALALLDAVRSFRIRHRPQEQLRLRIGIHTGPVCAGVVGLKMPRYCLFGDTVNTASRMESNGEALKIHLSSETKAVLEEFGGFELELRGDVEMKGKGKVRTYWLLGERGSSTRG
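Compound pre-incubated 30 min at room temperature on GloSensor-loaded HEK293 cells stably carrying hNpr1 and the pGS-40F cGMP biosensor. Stimulation uses hNppA at 0.1 nM final; luminescence is taken at baseline and 20 min post-agonist.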
The depositor's hits bear a star; i = inactive; ? = inconclusive; · = no result given; ! = not confirmed by another sample; [ ] = remark or other dose. Rows were chosen to be rich in hits. Some 11% of all compounds tested hit in one or more screens of this group. Unless noted, calls come from the whole dose curve; as a rule, active = well fitted curve in the direction sought with a large enough effect; inconclusive = small, poorly fitted or top-dose-only effect, or another doubt; inactive = no such curve, though single readings can be large; an effect the other way counts as inactive or inconclusive. % is set by controls: 0 for no effect and ±100 for the full control effect; potency is the fitted concentration of half-maximal effect.

SMILES	3T3 cytotox	HEK293 tox	Luciferase inh	NPR1 antag
Cc1ccccc1S(=O)(=O)N1CCCC(CCC(=O)NCc2ccc(F)cc2)C1 (configuration not stated)	-8%	?	i	-1%
O=C(NC1CC1)C1CCCN1Cc1ccc(-c2cncnc2)cc1 (configuration not stated)	0%	i	·	·
COCCOc1ncccc1-c1noc([C@@H]2CCCN2Cc2ccc(OC)cc2)n1	-15%[174 µM]	100µM*	i	3%[70.6 µM]
O=C(C1CCCN1[S+](=O)([O-])c1cccc(C(F)(F)F)c1)N1CCC(N2CCOCC2=O)CC1 (configuration not stated)	-18%	i	·	·
Cc1ccc(-c2cccc(CN)c2)cc1Cl	28µM*	?	·	·
Cc1cccc(CN2CC[C@@H]3OCC(=O)N(Cc4ccccc4)[C@H]3CC2)c1	100µM*	100µM*	i	-2%[70.6 µM]
CSc1ncc(CN2CCOC(Cc3cccc(C(F)(F)F)c3)C2)cn1 (configuration not stated)	28µM*	22µM*	i	1%
COc1cccc(Nc2cc3c(cn2)NCCN(Cc2ccccc2)C3)c1	?	89µM*	i	-21%[70.6 µM]
COc1cccc(CN2Cc3nc(-c4cn[nH]c4)ccc3OCC2=O)c1	35µM*	?	i	-2%[70.6 µM]
O=C(O)CCn1ncc2cc(OCc3ccc(-c4cncnc4)cc3)ccc21	45µM*	-26%[172 µM]	50µM*	3%[70.6 µM]
COc1cccc(-c2ccc(NC(=O)C3CCCN3C(=O)Cn3cccn3)cc2)c1 (configuration not stated)	2%	2%	i	-3%
COc1ccc(-c2nnc(C[C@@H]3C[C@@H](C(C)C)[C@H](CO)C=C3C)o2)cc1	?	40µM*	i	-2%[70.6 µM]
COc1ccc(CN2C(=O)[C@@H]3C[C@@H](CN3Cc3ccccc3C)Oc3ccccc32)cc1	?	71µM*	i	-30%[70.6 µM]
Cc1ccc(C(=O)NC2CCCN(c3cc(-c4ccccc4)[nH]n3)C2)cc1F (configuration not stated)	?	?	i	-18%
O=C(CC1CCOCC1)NCc1ccc(OC(F)(F)F)cc1	-7%	?	i	0%
O=[N+]([O-])c1cccc(-c2noc([C@@H]3Cc4nc[nH]c4CN3Cc3ccc(F)cc3)n2)c1	?	50µM*	i	?
CCN1c2cc(C(=O)Nc3ccccc3)ccc2C(=O)N2CCCCC21 (configuration not stated)	?	?	?	0%
Cc1noc(C)c1CC(=O)NC1CCCc2c1[nH]c1c(Cl)cccc21 (configuration not stated)	20µM*	?	i	-11%
CN(C(=O)c1ccc(Cl)nc1)C1CCc2ccccc21 (configuration not stated)	-20%[138 µM]	?	i	-4%[70.6 µM]
O=C(O)CCn1ncc2cc(OCC3CCN(C(=O)COc4ccccc4)CC3)ccc21	28µM*	4%[172 µM]	i	1%[70.6 µM]
Cc1ccc(C(=O)N2CCC3(CC2)N=C(c2cccc(Br)c2)NO3)cc1C	?	?	i	-15%
O=C(c1cccc2[nH]ccc12)N1CCC2(CC1)CN(c1ncccn1)CC2CO (configuration not stated)	-8%	-11%	i	0%
COc1cccc(-c2ccc(NC(=O)C3CCCN(Cc4cc(C(C)C)n[nH]4)C3)cc2)c1 (configuration not stated)	40µM*	22µM*	i	?
COc1ccc(-c2ccc3ncc(Nc4cccc(O)c4)n3n2)cc1OC	?	63µM*	i	-13%[70.6 µM]
CCC(CC)C(=O)NC[C@@H]1C=C(C)[C@H](Cc2nc3ccc(F)cc3[nH]2)C[C@H]1C(C)C	100µM*	?	i	-28%[70.6 µM]
NCc1ccccc1-c1ccc(O)cc1	-28%[138 µM]	-14%[172 µM]	·	·
O=C(O)COc1ccc(-c2nccc3c2C(=O)N(Cc2c[nH]c4ccccc24)CC(COc2ccccc2)O3)cc1 (configuration not stated)	?	4%	?	7%
COc1ccc(C(=O)N2CC(CNC(=O)N3CCCC3)C3(CCOCC3)C2)cc1 (configuration not stated)	-5%	i	·	·
c1ccc(-c2noc(-c3ccccc3OC3CNC3)n2)cc1	28µM*	?	22µM*	?
CN1c2cc(C(=O)Nc3cc(F)cc(F)c3)ccc2C(=O)N2CCCCC21 (configuration not stated)	?	?	?	-15%
